About 3,300 (0.97%) of roughly 340,000 compounds were called active. The sample as a whole holds a higher share of actives than the screen did. Values without a mark were called inactive.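 How the source made its calls: active means mean activation above about 17%, with every replicate also reaching it (limit read from the data, passing the limit was not always enough); inconclusive means only one of the two conditions met; inactive means the rest.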

For the experiment, the target named is Protein FosB (Mus musculus) (UniProt P13346). The experiment can be described thus: enhancers of mouse delta FosB DNA binding – biochemical, fluorescence polarization, TAMRA-CDK5 oligo, single point, primary screen (AID 493131).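 Further: fluorescence polarization rise as delta FosB binds a TAMRA Cdk5 AP-1 oligo.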 The conditions noted are these: purified delta FosB, at 25 µM, stronger effect = higher value, percent of positive-control signal above neutral wells.
Protein FosB (Mus musculus), sequence (P13346 whole entry, looked up): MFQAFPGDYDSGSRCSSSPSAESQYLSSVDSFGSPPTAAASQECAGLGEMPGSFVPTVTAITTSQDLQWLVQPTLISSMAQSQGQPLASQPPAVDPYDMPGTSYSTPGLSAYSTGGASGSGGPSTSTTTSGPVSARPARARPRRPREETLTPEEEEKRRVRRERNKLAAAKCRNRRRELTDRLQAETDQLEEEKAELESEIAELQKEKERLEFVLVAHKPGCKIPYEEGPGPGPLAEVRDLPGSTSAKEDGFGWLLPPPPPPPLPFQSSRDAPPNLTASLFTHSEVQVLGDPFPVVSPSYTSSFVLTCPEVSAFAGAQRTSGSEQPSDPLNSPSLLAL
Take `NC(=O)c1cc(S(=O)(=O)N2CCCC2)ccc1OCc1ccc(F)cc1`: the activation was -1.72%. `COC(=O)C1=C(O)/C(=C/c2ccc(OCC(=O)Nc3ccccc3)cc2)N=C1C`: the activation was 13.8%.

For the compound `COc1ccc(/C=C/C(=O)Nc2ccc(C)cc2)cc1S(=O)(=O)N1CCOCC1`, the activation was -1.41%. The same measure for `Cc1nnc(NC(=O)c2ccc3nccnc3c2)s1`: 1.3%; for `C#CCOCCOCCOCCNc1nc(N2CCN(C(=O)[C@H](CCCCN)n3cc(CCC(=O)O)nn3)CC2)nc(N2CCN(C(=O)[C@H](CCCCN)n3cc(CC(C)O)nn3)CC2)n1` (some centres undefined): 2.6%; for `Clc1ccc(-n2nnnc2-c2cnc(-c3ccccn3)nc2-c2cccs2)cc1`: -8.45%. The same measure for `Cc1cccc2c1-c1sc(C(=O)NCCCN3CCc4ccccc4C3)cc1CO2`: 22.8% (active); for `COc1ccc(OC)c(NC(=O)C2CCCN2S(=O)(=O)c2cccc3nsnc23)c1` (centres undefined): -12.4%; for `COc1ccc2[nH]c(C(=O)N/N=C/c3cc(OC)c(OC)c(OC)c3)cc2c1`: -21.6%.

In the case of `CCCCCCCCCCOC(=O)Cn1c(COc2ccc(C)cc2)[n+](C)c2ccccc21`, the activation is 38.3% (active).

On to `Cc1ccc(NC(=O)CN2CCc3ccccc3C2)cc1C`, for which the activation is -4.61%. `COC(=O)CNC(=O)c1ccc(OC2CCN(C(=O)C3CC3)CC2)cc1`: the activation was 4.73%.

Consider `CCOc1ccc(NC(=O)c2ccc(CSc3nnnn3C)cc2)cc1`, for which the activation was -3.33%. On to `COc1cc2[nH]c(=O)n(CCC(=O)NC3CCN(Cc4ccccc4)CC3)c(=O)c2cc1OC`, for which the activation is -7.1%. Regarding `COc1ccc2c(c1)c(C(=O)N/N=C/c1cccs1)c(C)n2C`, the activation is -3.67%. Take `COc1ccc(/C=C/C(=O)OCC(=O)N2CCN(S(=O)(=O)c3ccc(C)cc3C)CC2)cc1OC`: the activation is 19.8% (active).

Turning to `O=C(Nc1cccnc1Cl)c1cc(-c2ccccc2O)on1`, the activation was 64.8% (active). Regarding `COc1ccc(C2CC(c3cccs3)Nc3nnnn32)cc1` (centres undefined), the activation was -5.14%. The same measure for `CN(Cc1cccs1)C(=O)Cc1c[nH]c2ccccc12`: 0.954%; for `Cc1ccc(NC(=O)C(CC(=O)O)C2CCCO2)c(C)c1` (centres undefined): -0.253%.

Consider `Cn1c(=O)c2c(nc(Br)n2CCSc2nc3ccccc3o2)n(C)c1=O`, for which the activation was 1.42%. The same measure for `CCN(CC)CCNc1ccc(Cl)cc1[N+](=O)[O-]`: 4.58%; for `CC(Sc1nc(-c2ccccc2)cc(C(F)(F)F)n1)C(=O)Nc1ccc2c(c1)OCO2` (centres undefined): 30.4% (active). The same measure for `CCCOc1ccc(C(=O)CCC(=O)OC(C)C(=O)Nc2ccc(NC(C)=O)cc2)cc1` (centres undefined): 11.5%. As to `CCN(CC)C(=O)C(=O)c1cn(CC(=O)NCc2ccc3c(c2)OCO3)c2ccccc12`, the activation is -0.7%. With `C/C(CC(=O)Nc1cccc(C(F)(F)F)c1)=N\NC(=O)C(=O)NCC(C)C`, the activation is -12.7%. Turning to `Cc1ccc(S(=O)(=O)NCC(=O)Nc2ccc3c(c2)OCCO3)cc1`, the activation is -0.347%. Next, `O=C(Cn1cc(-c2nnnn2-c2ccc(Cl)cc2)c(=O)c2ccccc21)c1ccccc1`: 114% (active); `COc1ccc(-c2cc3n(n2)CCc2nc4ccccc4n2-3)cc1`: 18.1% (active). With `Cn1ncc2c(NNC(=O)Cc3cccc4ccccc34)ncnc21`, the activation was 2.75%.

On to `COc1cc(C(=S)NCc2ccccc2)cc(Br)c1O`, for which the activation is -3.42%. Next, `O=C(O)c1ccccc1C(=O)NC1=NN(c2ccccc2)CC1`: -3.52%; `CC(Oc1cc2oc(=O)c3c(c2cc1Cl)CCCC3)C(=O)NCc1ccncc1` (centres undefined): -1.99%.

For `CCOc1ccc(OCC(=O)Nc2c3c(nn2C(C)(C)C)CS(=O)(=O)C3)cc1`, the activation was -1.81%. The same measure for `COc1ccc(OCC(O)CN(C)C(=O)C(C)Oc2ccccc2)cc1` (centres undefined): 4.24%; for `COc1cccc(CNC(=O)c2n[nH]c3ccccc23)c1`: -2.62%; for `Cc1ccc(-c2cc(C(=O)NCc3cn(C)nc3C)c3cc(Br)ccc3n2)cc1`: 36.8% (active). Turning to `Nc1cc(=O)n(Cc2ccccc2)c(=O)n1Cc1ccccc1`, the activation is -1.18%.

Consider `CCN1/C(=C\c2ccc3ccccc3[n+]2CC)Sc2cc(C)ccc21`, for which the activation was 54.5% (active). Next, `CC1(C)Oc2ccc(C(=O)N3CCOCC3)cc2N(CC(=O)Nc2ccccc2)C1=O`: -4.29%. Take `O=C(NCc1ccco1)c1ccc(Cn2c(=O)c3sccc3n(Cc3ccc(F)cc3)c2=O)cc1`: the activation is -6.02%.

Consider `O=C(CNS(=O)(=O)c1ccc(Br)s1)NCc1ccc2c(c1)OCO2`, for which the activation is -7.24%. As for `COc1ccc(N(C)S(=O)(=O)c2ccc3c(c2)CC(C)N3C(=O)C2CC2)c(OC)c1` (centres undefined), the activation is -12.2%. In the case of `CC(NC(=O)c1cccc(S(=O)(=O)N2CCc3ccccc3C2)c1)c1ccco1` (centres undefined), the activation was 7.07%. Next, `CC(Sc1nc2cc(Cl)ccc2s1)C(=O)Nc1ccc2c(c1)OCO2` (centres undefined): -3.52%; `Cc1ccc(NC(=O)Nc2ccccc2)c(Br)c1`: -6.25%. The same measure for `Cc1ccc(NC(=O)COC(=O)CCc2nc3ccccc3n2-c2ccccc2)c(C)c1`: -3.49%; for `Nc1nonc1-n1nnc(C(=O)N/N=C/C2CCCCC2)c1-c1ccccc1`: -11.3%. With `Cc1cccc(C(=O)Nc2ccccc2-c2nnn(CC(=O)Nc3ccc4c(c3)OCCO4)n2)c1`, the activation was 20.1% (active).
